Screening data: PubChem, National Center for Advancing Translational Sciences (NCATS)
In the library only some 11% were active in any assay of this set; here they are far more common.
JMJD2A Tudor inh: qHTS Assay for Inhibitors of JMJD2A-Tudor Domain; AlphaScreen JMJD2A-Tudor / H3K4me3 peptide binding; Lysine-specific demethylase 4A (Homo sapiens), O75164; Potency, µM (doses to about 114 µM), most hits filed as inhibitors; AID 504339, 2011; actives 4.4% (n = 390,000); also: nearly all actives have a fitted effect of over 50% in size
L3MBTL1 inh: qHTS Assay for the Inhibitors of L3MBTL1; AlphaScreen L3MBTL1–H3K9me1 peptide binding; actives 0.66% (n = 230,000); Lethal(3)malignant brain tumor-like protein 1 (Homo sapiens), Q9Y468; AID 485360, 2010; Potency, µM (top dose mostly 57.1 µM), usual class: inhibitors; also: nearly all actives have a fitted effect of over 60% in size
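L3MBTL1 50 nM + b-AHA-H3(1-15)K9me1 75 nM, 30 min RT; compound added, 30 min RT; streptavidin donor/Ni-chelate acceptor beads 10 ug/mL each final, 30 min RT dark; AlphaScreen read.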
PI5P4K alpha inh: qHTS for Inhibitors of phosphatidylinositol 5-phosphate 4-kinase (PI5P4K) | actives 1.2% (n = 330,000) | max response, % | Phosphatidylinositol 5-phosphate 4-kinase type-2 alpha (Homo sapiens), P48426 | PI5P4Kalpha enzyme, ADP-Glo luminescence, 60 min; active compounds read low; active = max response of -50% or lower; inconclusive = between -30% and -50%; inactive = -30% or higher; also: value at the top dose of about 77 µM
Target sequence (P48426 whole entry, looked up): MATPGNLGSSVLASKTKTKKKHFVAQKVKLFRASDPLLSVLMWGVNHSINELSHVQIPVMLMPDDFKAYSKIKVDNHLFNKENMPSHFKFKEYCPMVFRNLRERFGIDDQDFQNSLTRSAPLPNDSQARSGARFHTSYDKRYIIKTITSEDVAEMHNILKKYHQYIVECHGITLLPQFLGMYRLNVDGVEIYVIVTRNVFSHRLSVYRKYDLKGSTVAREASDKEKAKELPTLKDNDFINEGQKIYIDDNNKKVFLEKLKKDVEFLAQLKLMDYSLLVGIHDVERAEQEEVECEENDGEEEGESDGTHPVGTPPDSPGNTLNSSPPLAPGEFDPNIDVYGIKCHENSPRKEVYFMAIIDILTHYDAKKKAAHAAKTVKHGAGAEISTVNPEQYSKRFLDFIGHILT
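ADP-Glo luminescence end-point after a 60 min room-temperature kinase reaction. PI5P4Kalpha and substrate in HEPES pH 7.4 buffer with EGTA, 0.1% CHAPS and 5% DMSO; ATP at 5 microM final.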
BAZ2B block: qHTS Assay for Inhibitors of BAZ2B; Bromodomain adjacent to zinc finger domain protein 2B (Homo sapiens), Q9UIF8; AlphaScreen BAZ2B-H3K14Ac peptide displacement; Potency, µM (top dose mostly 114 µM), hits mostly inhibitors; actives 4.4% (n = 360,000); AID 504333, 2011; also: nearly all actives have a fitted effect of over 60% in size
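BAZ2B 50 nM plus b-H3(5-23)K14Ac 50 nM, PBS pH 7.4/0.01% Tween-20, 30 min RT; compound added (max 110 uM), 30 min RT; streptavidin donor/Ni-chelate acceptor beads 10 ug/mL final, 20 min dark; AlphaScreen read.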
G9a inh: qHTS Assay for Inhibitors of Histone Lysine Methyltransferase G9a; G9a H3K9 monomethylation, AlphaScreen, 2 h; Potency, µM (highest dose often 102 µM), most hits filed as inhibitors; actives 8.8% (n = 350,000); also: nearly all actives have a fitted effect of over 75% in size
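Enzyme 20 nM + cpd, 15 min RT; add b-H3K9 pep 500 nM / SAM 20 uM; 2 h RT; anti-H3K9me1 Ab 0.5 ug/mL + SA donor / anti-rabbit acceptor beads 20 ug/mL each, 10 min; AlphaScreen read.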
HP1b binding inh: HTS for Inhibitors of HP1-beta Chromodomain Interactions with Methylated Histone Tails. Potency, µM (highest dose often 114 µM), actives largely listed as inhibitors. actives 0.56% (n = 390,000). AlphaScreen HP1-beta / biotin-H3K9me3 peptide binding; also: nearly all actives have a fitted effect of over 70% in size
Target sequence (P83916 whole entry, looked up): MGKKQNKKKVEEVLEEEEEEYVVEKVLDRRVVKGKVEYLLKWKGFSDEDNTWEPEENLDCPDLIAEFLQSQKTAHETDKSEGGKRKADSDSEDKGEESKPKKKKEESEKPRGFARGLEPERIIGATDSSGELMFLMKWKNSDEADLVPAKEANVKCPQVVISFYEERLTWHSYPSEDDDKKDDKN
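Compound inhibition of the preformed complex between 50 nM HP1-beta and 50 nM biotinylated H3K9me3 peptide was read by AlphaScreen. Buffer was PBS pH 7.4 with 0.01% Tween-20. Incubations ran 30 min at room temperature, with 10 ug/mL donor/acceptor beads.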
Numbers stand for hits; 0 = inactive; ? = inconclusive; - = not tested or not shown; ! = not active in a repeat; [ ] = dose if it differs, or a comment. Unless noted, calls follow the shape of the dose curve; as a rule, active = well fitted inhibition curve with a large enough effect; inconclusive = small, poorly fitted or top-dose-only effect; inactive = no such curve, though single readings can be large or run the other way.

SMILES	JMJD2A Tudor inh	L3MBTL1 inh	PI5P4K alpha inh	BAZ2B block	G9a inh	HP1b binding inh
O=C(O)CSCc1cn2cc(Cl)ccc2n1	?	-	0	0	50µM	0
CCCN(CCC)Cc1c(C(=O)N/N=C/c2c[nH]c3ccccc23)nnn1-c1nonc1N	0	-	-63	0	0	0
NNC(=O)c1ccc([N+](=O)[O-])c(CS(=O)(=O)c2ccc(Cl)cc2)c1	0	0	0	0	0	0
Cc1nc2ccc(NC(=O)COc3ccccc3C)cc2s1	0	-	0	0	44.7µM	0
Cn1cc(C(=O)Nc2ccc(F)c(Cl)c2)cn1	0	0	0	0	0	0
N#CCCn1cc(/C=N/O)c(-c2ccc(-c3ccccc3)cc2)n1	0	0	0	0	0	0
Cc1ccn2c(NC3CCCC3)c(-c3ccccn3)nc2c1	50µM	-	0	50µM	?	0
Cc1ccc(Nc2nc(N)nc(N)c2N=O)cc1C	-	-	0	-	-	-
N#Cc1c(N)nc(N)nc1Nc1ccc(Br)cc1	0	0	-52	0	?	0
NC(=O)CN1C(=O)/C(=c2\sc3nc(=O)c(Cc4ccccc4)nn3c2=O)c2ccccc21	0	-	0	0	7.9µM	0
COc1cccc(C(=O)N/N=C(\C)CC(=O)Nc2ccc(N(C)C)cc2)c1	0	0	0	56µM	-	0
Cc1ccsc1C(=O)NNC(=O)Nc1ccc(Cl)c(Cl)c1	0[11.4 µM]	0	0	0	0	0
COC(=O)Cc1[nH]c(=S)[nH]c1C(=O)OC	3.2µM	0	0	0	-	0
CNS(=O)(=O)c1cn(CC(=O)N2CCN(c3cccc(C)c3C)CC2)cc1S(=O)(=O)NC	0	-	-	0	0	0
CCOc1ccc2nc(Cl)sc2c1	0	0	0	0	35µM	0
CNC(=O)c1ccc(NC(=O)CC2SC(N3CCCC3)=NC2=O)cc1 (configuration not stated)	0	0	0	0	2µM	0
COc1ccc(C(=O)c2sc3nc4c(c(C(F)(F)F)c3c2N)CN(C(C)=O)CC4)cc1OC	?	-	-	0	0	0
O=C(NCCN1CCN(c2cccc(Cl)c2)CC1)c1ccc(CSc2nc3ccncc3[nH]2)cc1	45µM	-	0	?	50µM	0
CCOC(=O)Cc1csc(CC(N)=O)n1	0	0	0	0	50.1µM	0
CCCSC1=C(C#N)C(c2cc(OC)ccc2OC)CC(=O)N1 (configuration not stated)	0	0	0	0	0	0
C[C@@H](N)C1CCC(C(=O)Nc2ccncc2)CC1 (some centres not stated)	-	-	-	-	30µM!	-
Cc1ccc(/C=N/n2c(COc3ccccc3)n[nH]c2=S)cc1	?	-	0	0	8.9µM	0
CN(C)c1cccc2c1c(NS(=O)(=O)c1cn(C)cn1)nn2C	0	-	0	0	8.9µM	0
CN(C)CCNC(=O)/C(=C/c1ccc(-c2cccc([N+](=O)[O-])c2)o1)NC(=O)c1ccccc1	0	0	0	0	0	0
Cc1ccccc1-c1nc(S(=O)(=O)c2ccccc2)c(NCCCN2CCOCC2)o1	0	0	0	-	-	0
SMILES	JMJD2A Tudor inh	L3MBTL1 inh	PI5P4K alpha inh	BAZ2B block	G9a inh	HP1b binding inh
NC(=O)C1Cc2ccccc2CN1S(=O)(=O)c1cccs1 (configuration not stated)	0	0	0	0	0	0
CCOc1ccc(S(=O)(=O)Nc2cccc(-c3ccc(N4CCC(C)CC4)nn3)c2)cc1	0	-	-	0	25µM	0
CC(c1ccccc1)N1C(=O)c2ccc(C(=O)Nc3ccc(Br)cc3C(=O)O)cc2C1=O (configuration not stated)	50.1µM	-	-56.8	0	-	0
CCOc1ccc(-n2ccnc2SCC(=O)Nc2cccc3ccccc23)cc1	?	-	-	?	?	0
Oc1ccccc1-c1nc(-c2cccs2)c(-c2cccs2)[nH]1	?	-	-	?	0	0
Cc1ccc(NC(=O)Cn2cc(S(=O)(=O)N3CCCC3)c(S(=O)(=O)N3CCCC3)c2)c(C)c1	0	-	-	0	0	0
O=C(COc1ccccc1[N+](=O)[O-])N/N=C/c1ccc(O)c([N+](=O)[O-])c1	0	0	?	0	50µM	?
Cc1ccc2[nH]c(=O)c(CN(CCO)Cc3nnnn3Cc3ccco3)cc2c1	0	-	-	-	-	0
Cc1cc(SCCC(=O)O)nc2c(C)cccc12	0	-	0	0	79.4µM	0
CCOc1ccc(S(=O)(=O)N/N=C(\C)Cc2ccc(OC)cc2)cc1	0	0	0	?	39.8µM	0
O=C(Cc1cccc2ccccc12)Nc1ccc(Br)cc1C(=O)O	0	0	0	0	?	0
Cc1ccsc1CCN1C(=O)N(c2ccccc2)C(=O)C1CC(=O)Nc1ccc(Cl)cc1 (configuration not stated)	0	-	-	0	0	0
COc1ccc(Cl)cc1NC(=O)c1cnc2sc(N3CCOCC3)nn2c1=O	0	-	-	0	0	0
O=C(NNc1cccc(Cl)n1)c1c(Cl)cccc1Cl	0	0	0	0	0	0
CCOCCc1nn2c(=O)cc(COC(=O)c3cccc(C)c3)nc2s1	0	-	-	0	0	0
CN(C)C(=S)Nc1ccc2ccccc2c1	0	0	0	0	0	0
COc1ccccc1CN1CCCC2(CCNCC2)C1	-	-	-	-	0[12.7 µM]	-
COc1ccc(-n2nc(C(=O)N3CCCCC3)c3c4ccccc4n(C)c3c2=O)cc1Cl	0	-	-	-	0	0
CCN1CCN(c2nc3c(C)cccn3c(=O)c2/C=C(\C#N)S(=O)(=O)c2ccc(C)cc2)CC1	?	0	0	?	50µM	0
O=C(Nc1ccccc1)c1ccc(N2CCN(c3ccccc3)CC2)c(S(=O)(=O)N2CCOCC2)c1	0	-	0	79µM	0	0
Cc1cc(=O)n(Cc2ccccc2Cl)c2c1c(C)nn2-c1ccccc1	0	-	-	0	0	0
CCOc1ccc(-c2nc(S(=O)(=O)c3ccccc3)c(N3CCOCC3)o2)cc1	0	0	0	0	50µM	0
